# ChEMBL document CHEMBL4513216, “Probing the Open Global Health Chemical Diversity Library for Multistage-Active Starting Points for Next-Generation Antimalarials” (ACS Infect Dis, 2020)
# The campaign covered roughly 69,000 compounds. About 8,600 (12%) showed an effect of 50% or more. This is one part of a sample in which strong results are shown more often than they occur.
# System: Plasmodium berghei
# Assay: Screen against P. berghei liver stage (PbLuc), transformed with Luciferase, at 10uM
# Format: functional, HepG2
# Settings: tested at 10 uM
row,SMILES,INHIBITION
1,CCOCc1ccccc1NC(=O)NCC(C)(O)c1cc(C)oc1C (stereo unspecified),85.5%
2,Cc1cc2nc(CN(C)c3ccc(Cl)cc3)cc(=O)n2o1,56%
3,Cc1nn(C)c(C)c1C1CCCN1Cc1nc(-c2ccccn2)no1 (stereo unspecified),11.9%
4,CN(C)C(=O)[C@H]1CCS(=O)(=O)[C@@H]2CN(c3ncc(F)cn3)C[C@H]12,54.8%
5,O=C(CC1CC2(CCNCC2)c2ccccc21)NCC1CC1 (stereo unspecified),57.5%
6,Cc1ccc2nc(C3CCCN(CC(C)C)C3)nc(O)c2c1 (stereo unspecified),13.5%
7,C[C@@H]1CN(C2CCN(c3ccccc3)CC2)CC[C@@]1(O)C1CCOCC1,-2.61%
8,Cc1nc(CN(C)C2CCN(Cc3nnc(C4CC4)o3)C2)no1 (stereo unspecified),-55.4%
9,CCCN1CCC(CC(=O)NCCc2nc(C)cc(C)n2)CC1,-37.2%
10,CN(C)C(=O)N1CCC[C@]2(C(=O)N(C)C)CN(c3ccccn3)C[C@@H]2C1,-2.35%
11,Cc1cncc(C(=O)N2CCO[C@H]3[C@H](OCCN(C)C)CC[C@@H]32)c1,14.5%
12,CN(C)Cc1cccc(-c2cccnc2C(=O)NCC2CC2)c1,18.4%
13,CC(C)N1CCC(Cc2cncc(-c3ccccc3C(=O)O)n2)C1 (stereo unspecified),15.9%
14,CCN(Cc1noc(CC(C)C)n1)Cc1cccc(F)c1O,45.2%
15,O=C(c1ccc(Cl)cc1)N1CCC(N2CCCOC2=O)CC1,48.2%
16,CC(C)c1nc(C2CCCN2Cc2cc(=O)n(C)c(=O)n2C)no1 (stereo unspecified),33.8%
17,Cc1ncsc1C(=O)N1CC(C)Sc2ccccc21 (stereo unspecified),44%
18,Cc1n[nH]c(C2CN(C(=O)c3cc4c(s3)CCCC4)CCO2)n1 (stereo unspecified),-1.14%
19,Cc1noc(C)c1CN1CC[C@H]2C[C@H](c3nccs3)O[C@@H]2C1,40.4%
20,CC(Nc1cccc2c1OCCO2)C(=O)Nc1ccc(S(N)(=O)=O)cc1 (stereo unspecified),-24.9%
21,COCC(=O)NCC1(COc2cnccn2)C[C@@H](O)[C@@H](O)C1 (stereo partly specified),7.31%
22,COCC(=O)N1CCC(c2csc(NC(C)=O)n2)CC1,17.1%
23,Cc1cc2ccccc2n1CCC(=O)N1CCN(C)CC1C(N)=O (stereo unspecified),34.9%
24,CCS(=O)(=O)NC[C@]12COC[C@H]1CN(CCc1ccccc1)C2,-58.7%

row,SMILES,INHIBITION
1,O=C(NC1CCCN(CCc2ccccc2)C1)c1cnccn1 (stereo unspecified),-0.29%
2,COCc1cc(N(C)CCc2c(C)n[nH]c2C)ncn1,26.7%
3,Cc1cc2n(n1)CCN(c1nc(N(C)C)nc3c1CCNC3)C2,57.6%
4,CCc1ccc(S(=O)(=O)N2CC3(COC(C)(C)OC3)C2)s1,42.7%
5,Cc1nc(CN2CCCC(CCNS(C)(=O)=O)C2)c[nH]1 (stereo unspecified),-1.53%
6,CCn1ccnc1CN1CCN(CC(=O)NC(=O)NC2CC2)CC1,-3.95%
7,Cc1nc(O)c2nnn(C[C@H]3CCCN3C(=O)c3ccccc3F)c2n1,28%
8,Cc1ccc(-c2nc(CN3CCn4c(C)nnc4C3)cs2)o1,-31.8%
9,Cc1cccc(C(=O)N2CCC(c3n[nH]c(C4CC4)n3)CC2)c1,44.1%
10,CCOc1ccc2cc(C(=O)NCCC(=O)N(C)C)[nH]c2c1,-5.22%
11,CCn1ccnc1CN1CCC(CCC(=O)Nc2ccccc2Cl)CC1,71.8%
12,O[C@@H]1CN(Cc2cc(Cl)cc3cccnc23)C[C@@H]1O,51.3%
13,CC(C)CC(=O)N1CC(=O)c2sc(NC3CCCCC3)nc2C1,10%
14,CS(=O)(=O)NCC1CCCN(C(=O)Nc2cccnc2N2CCCC2)C1 (stereo unspecified),-8.69%
15,COCCN1CCC2(CC1)CC(CC(N)=O)c1ccc(F)cc12 (stereo unspecified),-8.85%
16,Cc1ncsc1CN1C[C@H](NC(=O)C2CCOCC2)[C@@H](C(C)C)C1,75.4%
17,O=C(CC1CC1)NC[C@]12COC[C@H]1CN(c1ncc(F)cn1)C2,1.48%
18,CC(CNC(=O)Nc1ccc(C#N)cc1)N1CCc2ccccc21 (stereo unspecified),40.1%
19,COc1ccc(CNC(=O)CCN2C[C@@H](C)[C@](O)(C3CC3)C2)cc1,25.4%
20,CC(=O)N1[C@H](Cn2cncn2)C[C@@H]2CN(C(=O)c3ccoc3)CC[C@@H]21,-22.1%
21,COCCN1CCO[C@H]2CN(C(=O)c3cccs3)C[C@H]21,77.7%
22,Cn1c(=O)oc2ccc(Nc3ncc(C#N)cc3Cl)cc21,42.1%
23,CC(C)Oc1ccc(C(=O)NCc2ccnc(N3CCCC3)c2)cn1,79.9%
24,Cn1ccn2ncc(C(=O)NCc3cccnc3N3CCCC(O)C3)c12 (stereo unspecified),28.8%

row,SMILES,INHIBITION
1,Cc1ccc(CN(Cc2c[nH]cn2)C2CC(C)(C)NC(C)(C)C2)o1,19.3%
2,CC(C)C(=O)NC1COC2(CCN(Cc3cccnc3)CC2)C1 (stereo unspecified),16.1%
3,Cc1ccc(CN2CCC3(CCC3NC(=O)c3ccn(C)c3)CC2)s1 (stereo unspecified),-6.39%
4,CN1CC(c2ccccc2)CC12CCN(C(=O)c1cncc(Cl)c1)CC2 (stereo unspecified),8.47%
5,CS(=O)(=O)N[C@H]1COC[C@@H]2CN(Cc3ccco3)C[C@@H]21,-19.1%
6,CC(C)NC(=O)CCNC(=O)CCc1cc(Br)cs1,-35.3%
7,COCC1CCN(c2nc(C(C)(C)C)nc3c2cnn3C)C1 (stereo unspecified),50.1%
8,CC(C)OCCN1CCc2cncnc2C1,24.4%
9,COCC(=O)N1CCCC(c2nc(N(C)C)ncc2-c2ccccc2)C1 (stereo unspecified),42.5%
10,CC(C)c1noc(CCNC(=O)N2CCC(O)(C(F)(F)F)C2)n1 (stereo unspecified),36.5%
11,O=C(c1ccc(=O)[nH]c1)N1C[C@H]2CC[C@@H](C1)N(Cc1ccccc1)C2,-70.7%
12,CN1CCN(C2CCN(CC(O)c3ccccc3F)CC2)C1=O (stereo unspecified),17.065%
13,COc1ccc(OC2CCN(C(=O)C3CCCN(C)C3)CC2)cc1 (stereo unspecified),67.5%
14,COc1ccc(-c2ccoc2)cc1CNC1CCCC1,61.9%
15,NC(=O)C(Cc1ccccc1)NS(=O)(=O)Cc1ccccc1Cl (stereo unspecified),9.75%
16,O=C(c1cnc(C2CC2)nc1)N1CCCC(c2nccs2)C1 (stereo unspecified),52%
17,c1ccc(C(CC2CN(Cc3c[nH]cn3)CCO2)c2ccccc2)cc1 (stereo unspecified),72.1%
18,Cc1cccc(C(=O)N2CCC(C(=O)c3cc(F)ccc3F)CC2)n1,11.6%
19,Cc1cc(F)c(C(C(=O)O)N2CCN(Cc3ccccn3)CC2)cc1Cl (stereo unspecified),66.6%
20,CCc1nnc(C2Cc3ccccc3CN2Cc2ncc(Cl)n2C)o1 (stereo unspecified),1.84%
21,COc1ccc2c(c1)C(=O)CC1(CCN(Cc3ccc(F)cc3)CC1)O2,-0.371%
22,Cc1cc(C)nc(NC(=O)C(C)Oc2ccc3c(c2)OCO3)n1 (stereo unspecified),48.5%
23,COCCN1C(=O)CCC12CCN(c1ncc(F)cn1)CC2,14.1%
24,CSCCC(=O)N1CCCN(c2ccccc2C)CC1,34.1%

row,SMILES,INHIBITION
1,CN1CCN(Cc2cccc(NCc3ncc[nH]3)c2)CC1,-13.9%
2,CN(CC(F)(F)F)C(=O)COc1nc(Cc2ccc(F)cc2)no1,40.6%
3,CCn1cc(NC(=O)N2CCN(CCSc3ccccc3)CC2)cn1,-32.35%
4,NC(=O)Cc1csc(NC(=O)C2CSCCC(=O)N2)n1 (stereo unspecified),32.1%
5,O=C(c1ccccn1)N1CC[C@H]2[C@H]1CCN2S(=O)(=O)C1CC1,-60.2%
6,CCc1ocnc1C(=O)N1CCCC(n2nc(C)nc2C)C1 (stereo unspecified),11.715%
7,CCOc1cccc(CCNC(=O)Cc2cccc(O)c2)n1,37.2%
8,COc1ncccc1CN1CCn2c(C(=O)N3CCCC3)cnc2C1,7.24%
9,Cn1cc(C2CN(C(=O)Cc3coc(-c4ccccc4)n3)CCO2)cn1 (stereo unspecified),53.9%
10,CN(CCOCC1CC1)C(=O)Nc1ccc([S+](C)[O-])c(F)c1 (stereo unspecified),41.3%
11,c1cc2c(cc1CN1CC[C@H]3CO[C@H](CN4CCCC4)[C@H]3C1)OCO2,10.5%
12,N#Cc1c(Cl)nsc1NCC1(c2ccccc2)CCC1,84%
13,O=C1CC2(CCN(CC3CCOC3)CC2)c2ccccc2N1CC1CC1 (stereo unspecified),9.97%
14,O=C(NCCc1ccn(-c2ccccc2)n1)N1CCC1,26.9%
15,CC(C(=O)NC1CC1)n1nc(-c2cccs2)cc(N)c1=O (stereo unspecified),23.9%
16,Cc1cnc(CC2COCCN(C(=O)CN3CCOCC3)C2)cn1 (stereo unspecified),16.5%
17,Cc1cc(C(=O)Nc2cnn(CC(F)(F)F)c2)nc(N(C)C)n1,0.91%
18,Cc1cc(S(C)(=O)=O)c(C)c(S(=O)(=O)NCC2CCCO2)c1 (stereo unspecified),48.4%
19,COc1ccccc1OC1CCN(C(=O)c2cnc(C)s2)CC1,12.7%
20,CCC(C(=O)N(C)Cc1cc(-c2ccccc2)n[nH]1)n1cccn1 (stereo unspecified),5.11%
21,CCCOc1c(Cl)cc(C(=O)N2CCOC23CCN(C)CC3)cc1Cl,55.4%
22,Cc1noc(C)c1CN1Cc2cnn(C)c2C(COCC2CC2)C1 (stereo unspecified),54.4%
23,CC(C)N(C)Cc1cncc2c1CCN(C(=O)c1cccc(C#N)c1)C2,12.7%
24,CCCOC(=O)N1CCCC2(CCN(Cc3cccc(C#N)c3)C2)C1 (stereo unspecified),2.7%

row,SMILES,INHIBITION
1,c1ccc(CN2Cc3nccn3CC(Cn3cncn3)C2)nc1 (stereo unspecified),-37.9%
2,O=C(Cc1ccccc1F)NCC1CCN(CCc2ccccc2)C1 (stereo unspecified),26.7%
3,Cc1ccc2c(c1)CCC21CCN(C(=O)CO)CC1,10.1%
4,Cc1ccnc(CC(C)N(C)c2cc(CCN)nc(C)n2)c1 (stereo unspecified),45.2%
5,Cc1noc(C)c1C(=O)NCCSCc1cccs1,29.5%
6,Cn1ncc2c(N3CC[C@H](O)C3)nc(-c3ccncc3)nc21,19.8%
7,CC(C)NC(=O)c1nnn(-c2cccc(C(F)(F)F)c2)c1C1CC1,58.5%
8,O=C(Nc1cccc(N2CCCC2)c1)C1CCCN1c1nccs1 (stereo unspecified),48.9%
9,CNc1cccc(CC2COCCN(C(=O)c3cnn(C)c3)C2)n1 (stereo unspecified),27.15%
10,Cn1ccc(CN2CCC3(CC2)CC(Nc2ccccn2)CO3)n1 (stereo unspecified),37.9%
11,Cc1ccc(CN2CCn3cc(CNC(=O)c4cnn(C)c4)nc3C2)s1,16.8%
12,O=C1CCCC2=Nc3nonc3NC(c3cc(Cl)ccc3F)C12 (stereo unspecified),76.8%
13,Cc1cccc(N2CC3(CCN(Cc4nccn4C)C3)CC2=O)c1 (stereo unspecified),52%
14,O=C(Nc1nncs1)N1CCC(CCO)CC1,66.6%
15,COc1cc(CN2CC(=O)N(c3ccc(C)cc3)CC2C)cc(OC)c1 (stereo unspecified),46.6%
16,O=C(c1cscn1)N1CCC2(CC1)CN(c1ccccn1)CCO2,34.6%
17,CC(C)CNc1nnc(SC(C(=O)NCc2cccnc2)C(C)C)s1 (stereo unspecified),-11.3%
18,Cc1cnc(NCc2csc(C(C)C)n2)nc1-c1cnn(C)c1,58.5%
19,COc1cccc(C2CC(=O)Nc3nc(N)sc32)c1OC (stereo unspecified),5.53%
20,Cc1ccc(CNC(C)c2ccc(OCC(=O)NC3CC3)cc2)o1 (stereo unspecified),40%
